{
  "source": "the supplement of paper PMC11417369",
  "note": "Whole data set: some 25,000 sequences, median “ln(normalized median fluorescence intensity)” near 9.7, cut for the highest 2% near 11. Many of the other results were omitted from the sample, so the highest values are more common in it than they were.",
  "data": [
    {"test_system": "PfAP2-HC AP2 domain (GST-tagged)", "assay": "gcPBM binding intensity (ln(normalized median fluorescence intensity)); higher = stronger DNA binding", "procedure,_shortened": "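GST-fused DNA-binding domains of P. falciparum, expressed in E. coli, were applied at about 25 μg on average for 1 h to an Agilent 4 × 180k array of primer-extended double-stranded 36-bp intergenic genomic probes and negative controls. Binding intensity is the highest Masliner-normalised natural-log median intensity across replicate spots of either probe orientation, measured with Alexa488 anti-GST antibody and a 488 nm scan.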", "values": [
      {"sequence": "AACACCCATGGACACACACACATATATATATATATA [CACACA_site5809]", "gcPBM binding intensity (ln)": 10.4},
      {"sequence": "ATTTTATGATATATTTGTACTTAACATTTGGATATA [XGTACX_site5888]", "gcPBM binding intensity (ln)": 9.6},
      {"sequence": "TTTTACTAAATATATACACACATTATACAGATATAT [CACACA_site5765]", "gcPBM binding intensity (ln)": 9.86},
      {"sequence": "TAACTTGAATGGATATGTACATATATATATATATAT [XGTACX_site5990]", "gcPBM binding intensity (ln)": 10},
      {"sequence": "AAACCAAGGCACAATAATTAAATAAATAAAATCATG [GTGCAC_negctrl_site574]", "gcPBM binding intensity (ln)": 9.58},
      {"sequence": "ATGATTATACAAAATATACACACGTGGACACAAATA [CACACA_site8304]", "gcPBM binding intensity (ln)": 10.3},
      {"sequence": "TACACAAACAGACACACACACACACGCGCACAAAAA [CACACA_site7192]", "gcPBM binding intensity (ln)": 11},
      {"sequence": "TTTTGTTGTATGATAATTCTTTTATCAATATGTCTT [TGCATGCA_negctrl_site567]", "gcPBM binding intensity (ln)": 9.63},
      {"sequence": "GATTTATACAAATATGTACACACTAAATATATATTA [CACACA_site455]", "gcPBM binding intensity (ln)": 9.83},
      {"sequence": "TTCCCATGTAATATTAAACACACACCCATATAACAC [CACACA_site7905]", "gcPBM binding intensity (ln)": 10.5},
      {"sequence": "AAAAAAGAATAGCACACACACATATATAAATATAAA [CACACA_site4518]", "gcPBM binding intensity (ln)": 10.5},
      {"sequence": "AAAAAAAATAATTTGCGTACATAAAAATTTATAGGA [XGTACX_site3016]", "gcPBM binding intensity (ln)": 9.58},
      {"sequence": "AAAAAAAAAAAATATACACACACACCGACACATAAA [CACACA_site9270]", "gcPBM binding intensity (ln)": 10.9},
      {"sequence": "GTATTATATTTTAATACACACCCAAATATTAAAAAG [CACACA_site8968]", "gcPBM binding intensity (ln)": 9.77},
      {"sequence": "AATATTGTTCACAAGGTGCTTTTTATTCATACTAAT", "gcPBM binding intensity (ln)": 9.8},
      {"sequence": "TTTATTTATTTATTCTTATTTTTTTTTTTTTTTACT [CACACA_negctrl_site257]", "gcPBM binding intensity (ln)": 9.49},
      {"sequence": "TATTTTTCTTTTTAAAAATATATCACATGAACATTA [XGTACX_negctrl_site183]", "gcPBM binding intensity (ln)": 9.39},
      {"sequence": "ACCATACATACATACACACACACACGCATATTTATA [CACACA_site7386]", "gcPBM binding intensity (ln)": 11.2},
      {"sequence": "AAAATACACGCATACACACACACACGCGCACATATA [CACACA_site6448]", "gcPBM binding intensity (ln)": 10.6},
      {"sequence": "CGCACTAAAAAACACACACACACACCCATATATATA [CACACA_site4152]", "gcPBM binding intensity (ln)": 11},
      {"sequence": "GGGGACGCGGGTGGGGGTACTCACACTATGCAAAAT [XGTACX_site7745]", "gcPBM binding intensity (ln)": 9.74},
      {"sequence": "AAAAAAATAGTCTTCTTGCACTTTTTAATTTATTTT", "gcPBM binding intensity (ln)": 9.6},
      {"sequence": "ATTTAATACAAATACACACACAAATAAATACAGATA [CACACA_site5956]", "gcPBM binding intensity (ln)": 10.2},
      {"sequence": "AACAGACAAAGACACACACACATACATACATACATA [CACACA_site6351]", "gcPBM binding intensity (ln)": 10.4},
      {"sequence": "TTGTAGGTAAATATGTGTACGCATTATTATTCTTAA [XGTACX_site216]", "gcPBM binding intensity (ln)": 9.58},
      {"sequence": "ATTTATTTATATTTAGTGCAATACTATTTTTAAATA [GTGCAC_site9886]", "gcPBM binding intensity (ln)": 9.48},
      {"sequence": "AAAAAAAAAAAACATACACACAAATATATACATACA [CACACA_site4011]", "gcPBM binding intensity (ln)": 10.2},
      {"sequence": "AATTAACAAAAACACACACACACACCGACAAAAAAA [CACACA_site4444]", "gcPBM binding intensity (ln)": 10.9},
      {"sequence": "ATAAAAAAAAGAAAAACACACACATATATATATATA [CACACA_site8243]", "gcPBM binding intensity (ln)": 10.4},
      {"sequence": "ATATAAATATTCCACACACACACAAAAAAAAAAAAA [CACACA_site7678]", "gcPBM binding intensity (ln)": 11},
      {"sequence": "AGAGTATATAAAGTAACACACAATAAAATAAAATAA [CACACA_site2328]", "gcPBM binding intensity (ln)": 10.3},
      {"sequence": "ATCAAAAGAAAACACACACACATACATATATATATA [CACACA_site3795]", "gcPBM binding intensity (ln)": 11.1},
      {"sequence": "CACAACATATATATATATATATATATATATATGTGT [CACACA_negctrl_site28]", "gcPBM binding intensity (ln)": 9.39},
      {"sequence": "AATGATCATAAATACACACACACAAAAAAAAAAAAA [CACACA_site6072]", "gcPBM binding intensity (ln)": 10.3},
      {"sequence": "GAATATTAAACAAACACACACACATATATTTATATA [CACACA_site7563]", "gcPBM binding intensity (ln)": 11.1},
      {"sequence": "AATATAAAAATGCACACACACAAAAAAAAAAAAAAA [CACACA_site6546]", "gcPBM binding intensity (ln)": 10.9},
      {"sequence": "CAAACACCCAAACACACACACACATACATACATACA [CACACA_site8044]", "gcPBM binding intensity (ln)": 10.7},
      {"sequence": "AAAAAATACAAACACACACACACACCCATATATATA [CACACA_site3560]", "gcPBM binding intensity (ln)": 11},
      {"sequence": "TTTATTTATTAATACACACACACACCCCCACAAAAT [CACACA_site240]", "gcPBM binding intensity (ln)": 11.4},
      {"sequence": "TATATATATATATGTAGTACTCAATATTGTAGATTA [XGTACX_site3856]", "gcPBM binding intensity (ln)": 9.64},
      {"sequence": "TATATACACATATATAAACACACAAAAAAAAAAAAA [CACACA_site8626]", "gcPBM binding intensity (ln)": 9.82},
      {"sequence": "TAGGAAAAGAAAAGCACACACATAAATAGATATATA [CACACA_site6382]", "gcPBM binding intensity (ln)": 10.3},
      {"sequence": "ATATAGAAAATGCATACACACTTTATAAATATATTT [CACACA_site6553]", "gcPBM binding intensity (ln)": 9.82},
      {"sequence": "TATTAATTAAACCATACACACATAATTTTTTTATAA [CACACA_site843]", "gcPBM binding intensity (ln)": 9.85},
      {"sequence": "AGATAAAAAAAGTACACACACACATATATATATATA [CACACA_site3072]", "gcPBM binding intensity (ln)": 10.4},
      {"sequence": "GTAATACACAGACACACACACATACACATATTTATA [CACACA_site7313]", "gcPBM binding intensity (ln)": 10.5},
      {"sequence": "ATTTCATAAATTAAACGTACATAATACACACACATG [XGTACX_site4155]", "gcPBM binding intensity (ln)": 11},
      {"sequence": "ATATGTACATATCTCATGCACTTAACAAAAAAAAAG [GTGCAC_site9898]", "gcPBM binding intensity (ln)": 9.56},
      {"sequence": "TAAGAAATAAATAGTACACACATAGACACCCACCGA [CACACA_site1516]", "gcPBM binding intensity (ln)": 10.4},
      {"sequence": "AGTATACATATATATACACACACACCGATATATATA [CACACA_site8357]", "gcPBM binding intensity (ln)": 10.4},
      {"sequence": "GGACTTTATAAAAATGGTACACGCAATTCTATAATC [XGTACX_site6515]", "gcPBM binding intensity (ln)": 9.61},
      {"sequence": "AACAAATACGGACACACACACACACTAGAAAAAAAA [CACACA_site4442]", "gcPBM binding intensity (ln)": 11},
      {"sequence": "AACTTGTATTTATACACACACACACTAGCTTTTTTT [CACACA_site5132]", "gcPBM binding intensity (ln)": 10.4},
      {"sequence": "AAAAAATACATCAAAAGAAACATATATATATATATA [GTGCAC_negctrl_site719]", "gcPBM binding intensity (ln)": 9.59},
      {"sequence": "TTAATACCCAGACACACACACACAAAATAAAATACA [CACACA_site7968]", "gcPBM binding intensity (ln)": 11},
      {"sequence": "ATTATGCACCAACACACACACACACTCCTAAAAAAT [CACACA_site8822]", "gcPBM binding intensity (ln)": 11},
      {"sequence": "AAAAAAAAAAAAAACACACACACAAAAAAAAATATA [CACACA_site1104]", "gcPBM binding intensity (ln)": 11.3}
    ]}
  ]
}
